Compound activity deposited in PubChem BioAssay by several laboratories.
Mdm2 MdmX PPI – human Mdm2/MdmX binding inhibition; O15151+Q00987; SaOS-2 split-luciferase Mdm2/MdmX complementation, luminescence; inhibition, % at 8 µM; 330,000 tested, 3% active;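 active = inhibition of at least 50% at 8 µM in the primary screen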
CSC inhib – blocks cancer stem cells | cancer stem cell-like cells viability, luminescence | inhibition, % at 7.5 µM | AID 2717 | 300,000 tested, 1.1% active; in the data active = inhibition above about 75%; inconclusive = no clear call, values can overlap the other calls; tested in HMLE shEcad cells
A1 inh – inhibitors of the anti-apoptotic protein A1, read as caspase activation | 330,000 tested, 0.066% active | MEF A1-2A-BIM cells, Caspase-Glo 3/7 luminescence, 3 h; percent of clofoctol response, vehicle zero | caspase activation, % (test concentration not listed);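 active = over half of replicate activation scores above 10%, or exactly half above 10 with the replicate mean above 10; inconclusive = replicate mean below 10 yet half the replicates above 10; inactive = over half of replicates below 10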
Beta apoptosis – blocks beta cell apoptosis | INS-1E cytokine-induced death, ATP luminescence, 48 h; percent of positive-control rescue, neutral wells zero | protection from apoptosis, % (test concentration not listed) | 300,000 tested, 0.8% active | AID 435005;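 active = Every replicate reaches about 75%, or at least half do and their mean reaches it too, limit read from the data; inconclusive = At least half of replicates reach the limit but their mean does not; inactive = Under half of replicates reach the limit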;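 note: 0% = cytokine-treated negative control wells and 100% = positive control rescue; higher means more ATP so stronger rescue from cytokine killing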
aSyn UTR inh – 5' untranslated region of α-synuclein, MLPCN primary screen; inhibition, % (tested at 7.5 µM); 300,000 tested, 0.82% active; alpha-synuclein 5'UTR reporter, inhibitor activity; AID 1813; in the data active = inhibition above about 60%; inconclusive = no clear call, values can overlap the other calls;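 note: H4 neuroglioblastoma cells stably carrying SNCA 5'UTR luciferase fusion; 0% = DMSO wells and 100% = positive control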
Mdm2-MdmX conf – human Mdm2/MdmX binding inhibition, confirmed; 10,000 tested, 55% active; luminescent assay; AID 489028; inhibition, % at 8 µM; shares compounds with Mdm2 MdmX PPI; in the data active = inhibition above about 40%
Full FLuc ctr – counter-screen for Mdm2/MdmX inhibitors: full-length luciferase. SaOS-2 full-length luciferase counterscreen, luminescence. inhibition, % at 8 µM. 6,200 tested, 77% active. AID 504607. shares compounds with Mdm2 MdmX PPI;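 active = mean inhibition at 8 µM reaching about 37%, which flags the compound as non-specific, limit read from the data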;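 note: p53-null SaOS-2 cells with luciferase driven by a doxycycline-inducible promoter; compound on cells about two nights before reading with doxycycline added after day one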
* marks the source's active call; other numbers are inactive results. Shown are actives, neighbours in structure and some others; about 4.1% of the full set was active somewhere.

CC(=O)NC(c1cccs1)c1cc(F)c2cccnc2c1O (centres undefined) was read as Mdm2 MdmX PPI 62.7*, CSC inhib 50.6, A1 inh -0.1, Beta apoptosis 91.3*, Mdm2-MdmX conf 66.8* and Full FLuc ctr 30.4.
For Cc1ccc(NC(=O)CCC(=O)N2CCC(C)CC2)c([N+](=O)[O-])c1 the results were Mdm2 MdmX PPI 11.2, CSC inhib -5.4, A1 inh -0.1, Beta apoptosis 2.7 and aSyn UTR inh -1.8.
`CCOC(=O)c1c(NC(=O)CN2C(=O)NC(C)(c3ccccc3)C2=O)sc(C)c1C` (centres undefined) gave Mdm2 MdmX PPI 71.3*, CSC inhib 56.4, A1 inh -0.1, Beta apoptosis 1.8, aSyn UTR inh 35.4, Mdm2-MdmX conf 58.2* and Full FLuc ctr 44.8*.
`COc1ccccc1C(=O)NCC(=O)N1CCN(S(=O)(=O)c2ccccc2C(F)(F)F)CC1` gave Mdm2 MdmX PPI 18.4, A1 inh 1.0 and Beta apoptosis -1.5.
COc1ccccc1N1CCN(Cc2cc(Br)c(O)c3ncccc23)CC1 was read as Mdm2 MdmX PPI 60.9*, CSC inhib 77.4*, A1 inh -0.4, Beta apoptosis 102.1*, aSyn UTR inh 77.0*, Mdm2-MdmX conf 59.9* and Full FLuc ctr 59.8*.
`Cc1cc(C)c(S(=O)(=O)Nc2ccc3c(c2)CCC3)c(C)c1` gave Mdm2 MdmX PPI 39.4, CSC inhib 45.6, A1 inh -1.3, Beta apoptosis 6.5 and aSyn UTR inh -2.4.
O=C(Nc1ccccc1O)c1c(O)c2c([nH]c1=O)CCCC2 was read as Mdm2 MdmX PPI -100.3, A1 inh -2.0, Beta apoptosis 5.4 and aSyn UTR inh -182.0.
For Cc1cc(NC(=O)C(C)SCC(=O)Nc2ccccc2C(C)(C)C)no1 (centres undefined) the results were Mdm2 MdmX PPI -1.4, A1 inh 0.0, Beta apoptosis -0.6 and aSyn UTR inh -0.6.
Screening COc1cccc(-n2sc3c(c2=S)-c2cc(OC)ccc2NC3(C)C)c1 returned Mdm2 MdmX PPI 50.5*, CSC inhib -14.6, A1 inh 0.9, Beta apoptosis 1.4, aSyn UTR inh -2.2, Mdm2-MdmX conf 38.9 and Full FLuc ctr 76.2*.
For O=[N+]([O-])c1ccc(-c2nc(Nc3cccc(O)c3)c3ccccc3n2)cc1 the results were Mdm2 MdmX PPI 81.6*, CSC inhib 94.4*, A1 inh -0.3, aSyn UTR inh 20.5 and Mdm2-MdmX conf 7.2.
`COc1ccc(CCNCC(O)Cn2c3ccccc3c3ccccc32)cc1OC` (centres undefined) gave Mdm2 MdmX PPI 92.5*, CSC inhib -12.2, A1 inh -0.6, Beta apoptosis -1.6, aSyn UTR inh 119.7*, Mdm2-MdmX conf 36.5 and Full FLuc ctr 55.2*.
For COc1ccccc1OCCn1cc(/C=C(\C#N)C(=O)NCc2ccco2)c2ccccc21 the results were Mdm2 MdmX PPI 23.4, CSC inhib 2.7, A1 inh 1.5, Beta apoptosis -10.2 and aSyn UTR inh -1.8.
`Cc1ccc(S(=O)(=O)CCc2nnc(NC(=O)CCl)s2)cc1C` gave Mdm2 MdmX PPI 74.8*, CSC inhib -3.6, A1 inh 1.4, Beta apoptosis -11.6, aSyn UTR inh -55.1 and Mdm2-MdmX conf 11.1.
Screening C=C(C)CNC(=O)C1CCC(=O)N(CCCc2ccccc2)C1 (centres undefined) returned CSC inhib -9.1, A1 inh 0.2, Beta apoptosis -3.8 and aSyn UTR inh 3.7.
`CC1=Nc2cc(C(=O)NCCCOC(C)C)ccc2Sc2ccc(C)cc21` gave Mdm2 MdmX PPI 63.0*, CSC inhib 58.7, A1 inh 1.1, Beta apoptosis 5.5, aSyn UTR inh 76.6*, Mdm2-MdmX conf 52.1* and Full FLuc ctr 81.3*.
`CC(NC(=S)NC1CCCCC1)c1ccc(C(C)(C)C)cc1` (centres undefined) gave Mdm2 MdmX PPI 67.0*, CSC inhib 45.0, A1 inh 0.1, Beta apoptosis 99.2*, aSyn UTR inh -1.2 and Mdm2-MdmX conf 24.2.
CC1CCC2(CC1)NC(=O)N(CC(=O)Nc1cccc(C#N)c1)C2=O (centres undefined) was read as Mdm2 MdmX PPI -3.6.
